Source: PubChem BioAssay (NCATS)
Inconclusive results are not listed. Activity calls are given as the source filed them. Unless noted, the call rests on the fitted dose curve; in most records, active means well fitted curve in the direction sought with a large enough effect; inconclusive means small, poorly fitted or top-dose-only effect, or another doubt; inactive means no such curve, though single readings can be large; an effect the other way counts as inactive or inconclusive.

Assays:
[1] = AP1 Signaling Pathway (AID 357; active means well fitted curve in either direction with a large enough effect, not every such curve was filed as active;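 further: ME-180 reporter cells stimulated with EGF at its EC50 level; on the % scale 0 is the no-effect control and ±100 the full control effect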); conditions: ME-180 AP-1-bla reporter, EGF-induced, beta-lactamase ratio, 5 h; at 7.69 µM (top of the series) unless noted
Summary of the method: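 Beta-lactamase reporter under AP-1 response element, ME-180 background. Stimulus: EC50 EGF. Compound exposure 5 h, 37 °C. Detection: CCF4, 2.5 h RT, 460/530 nm. Values: AC50 from titration.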

[2] = NFAT Signaling Pathway (AID 444; active means well fitted curve in either direction with a large enough effect, not every such curve was filed as active;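 further: carbachol stimulus at about its EC50 of 1 µM final; on the % scale 0 is the no-effect control and ±100 the full control effect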); conditions: Jurkat NFAT-bla M1, carbachol, beta-lactamase ratio, 5 h; at 7.69 µM (top of the series) unless noted
Summary of the method: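 Jurkat cells with NFAT-driven β-lactamase reporter and co-expressed M1 receptor, stimulated with carbachol (final 1 uM, ~EC50), compound titration, 5 h at 37 °C. CCF4 loaded 1 h at RT; 460/530 nm ratio gave %activity and AC50.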

[3] = Stat Signaling Pathway (AID 446; active means well fitted curve in either direction with a large enough effect, not every such curve was filed as active;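 further: ME-180 cervical cancer cells given 40 pM IL-6 alongside compound; SIE-controlled beta-lactamase reporter measured as 460/530 nm FRET emission ratio; on the % scale 0 is the no-effect control and ±100 the full control effect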); conditions: ME-180 (cervical carcinoma) SIE beta-lactamase reporter, IL-6 stimulated, 5 h; at 7.69 µM (top of the series) unless noted
Summary of the method: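 Emission at 460 and 530 nm (excitation 405 nm) reports SIE-controlled beta-lactamase in ME-180 cells. Cells received compound with 40 pM IL-6 for 5 hrs at 37 C; data scaled between 300 pM IL-6 and 125 nM JAK-inhibitor controls.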

[4] = target: Glucocorticoid receptor (Homo sapiens) (UniProt P04150); assay: GR-GFP Redistribution (AID 450;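 active means compounds whose dose series gives a full or clear partial fitted curve of increased nuclear translocation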; further: potency means the concentration at half of the fitted maximal effect); conditions: U2OS GR-GFP nuclear translocation, laser cytometry, 2 h
Glucocorticoid receptor (Homo sapiens), sequence (P04150 whole entry, looked up, the tested form may be a part): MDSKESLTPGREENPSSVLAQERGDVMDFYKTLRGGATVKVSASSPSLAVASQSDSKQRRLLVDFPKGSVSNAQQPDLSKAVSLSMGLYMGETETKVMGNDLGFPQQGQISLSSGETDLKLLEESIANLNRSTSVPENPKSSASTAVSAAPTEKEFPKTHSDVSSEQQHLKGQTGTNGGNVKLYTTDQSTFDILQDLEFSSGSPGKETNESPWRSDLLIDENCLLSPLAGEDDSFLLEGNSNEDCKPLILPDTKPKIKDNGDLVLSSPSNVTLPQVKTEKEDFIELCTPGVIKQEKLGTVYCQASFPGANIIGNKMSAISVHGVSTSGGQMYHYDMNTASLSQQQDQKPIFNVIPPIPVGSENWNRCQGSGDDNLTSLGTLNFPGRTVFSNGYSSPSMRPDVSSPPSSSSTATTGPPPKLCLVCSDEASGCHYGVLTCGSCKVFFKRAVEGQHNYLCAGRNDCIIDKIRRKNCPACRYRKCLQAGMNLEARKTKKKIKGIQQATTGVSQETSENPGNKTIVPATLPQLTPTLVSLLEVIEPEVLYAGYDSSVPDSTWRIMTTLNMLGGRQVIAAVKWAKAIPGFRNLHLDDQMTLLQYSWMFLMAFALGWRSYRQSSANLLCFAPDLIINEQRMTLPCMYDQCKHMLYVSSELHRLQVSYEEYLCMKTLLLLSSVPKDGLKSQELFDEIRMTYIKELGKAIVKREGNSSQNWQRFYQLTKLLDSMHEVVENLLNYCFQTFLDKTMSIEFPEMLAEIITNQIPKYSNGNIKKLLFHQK

[5] = target: Glucocorticoid receptor (Homo sapiens) (UniProt P04150); assay: GR-EFC Redistribution (AID 451; calls by dose curve; further: potency means the concentration at half of the fitted maximal effect); conditions: CHO-K1 GR-EFC translocation, beta-gal luminescence, 2 h
Summary of the method: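 CHO-K1 cells expressing nuclear EA and GR-ED fragments of b-gal; compounds titrated up to 46 uM final, 2 h at 37 C. GR nuclear translocation read as complemented b-gal luminescence after 1 h RT detection.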

[6] = target: Mitogen-activated protein kinase 10 (Mus musculus) (UniProt Q61831); assay: JNK3 AlphaScreen Assay (AID 530; active means well fitted curve in either direction with a large enough effect, not every such curve was filed as active;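 further: kinase came from lysate of stimulated human HepG2 cells; signal reports phosphorylation of biotinylated GST-cJun 1-79 at Ser73 with 10 µM ATP; on the % scale 0 is the no-effect control and ±100 the full control effect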)
Summary of the method: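 Activity was read by AlphaScreen after JNK3-containing HepG2 lysate (cytokine pre-activated) phosphorylated biotinylated GST-cJun with 10 uM ATP at room temperature. Phospho-Ser73 cJun antibody with Protein-A acceptor beads provided detection.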

[7] = target: 3',5'-cyclic-AMP phosphodiesterase 4B (Homo sapiens) (UniProt Q07343); assay: qHTS Assay for Inhibitors of PDE-IV (AID 607; active means well fitted activation curve with a large enough effect in the main read-out, with a control signal flat, not every such curve was filed as active; further: % of control where 0% means no effect)
3',5'-cyclic-AMP phosphodiesterase 4B (Homo sapiens), sequence (Q07343 whole entry, looked up): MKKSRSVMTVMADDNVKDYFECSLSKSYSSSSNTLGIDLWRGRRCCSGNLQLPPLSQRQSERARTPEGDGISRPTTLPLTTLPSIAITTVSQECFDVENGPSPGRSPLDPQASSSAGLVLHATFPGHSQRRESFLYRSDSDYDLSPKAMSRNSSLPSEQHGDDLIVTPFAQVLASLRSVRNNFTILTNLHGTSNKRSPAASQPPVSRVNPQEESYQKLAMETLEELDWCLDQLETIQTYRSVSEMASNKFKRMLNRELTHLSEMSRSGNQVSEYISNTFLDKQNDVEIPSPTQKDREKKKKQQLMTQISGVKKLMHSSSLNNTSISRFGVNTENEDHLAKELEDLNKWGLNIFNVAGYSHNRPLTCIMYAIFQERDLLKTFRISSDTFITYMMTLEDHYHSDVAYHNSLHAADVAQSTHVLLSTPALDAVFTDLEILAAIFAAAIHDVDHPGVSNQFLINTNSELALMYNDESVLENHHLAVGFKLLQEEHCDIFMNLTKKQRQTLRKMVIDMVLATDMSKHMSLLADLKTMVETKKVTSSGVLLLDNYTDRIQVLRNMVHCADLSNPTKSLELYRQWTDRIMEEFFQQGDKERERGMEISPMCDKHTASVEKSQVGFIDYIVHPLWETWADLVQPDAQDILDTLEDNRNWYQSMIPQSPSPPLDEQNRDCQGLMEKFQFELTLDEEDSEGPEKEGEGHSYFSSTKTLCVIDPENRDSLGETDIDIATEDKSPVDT
Summary of the method: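 The readout is membrane depolarisation from a cAMP-sensing CNG channel, detected with a potential dye at ex 535/em 590. Cells were HEK293-derived (endogenous PDE-IV) at 1000 cells/well, titrated up to 22.9 uM final.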

[8] = target: Guanine nucleotide-binding protein G(i) subunit alpha-1 (Homo sapiens) (UniProt P63096); assay: qHTS Assay for Inhibitors of RGS12 GoLoco Motif Activity (Green Fluorophore) (AID 879);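 further: 0% = labeled peptide with Gαi1 and full inhibition = labeled peptide alone without protein; negative values mean loss of peptide binding seen as reduced polarization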
Summary of the method: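 A drop in FITC polarization marked displacement of the FITC-tagged RGS12 GoLoco peptide (10 nM) from Gαi1 (50 nM). Compounds were incubated 10 min at room temperature in Tris pH 7.5 buffer containing 150 mM NaCl, 0.1 mM GDP and 0.05% NP40; unlabeled peptide titration served as control.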

[9] = qHTS Assay for Identification of Small Molecule Agonists for Thrombopoietin (TPO) Signaling Pathway (AID 917); further: on the % scale 0 is the no-effect control and ±100 the full control effect
Summary of the method: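 Quantitative HTS for pathway activators: compounds were pin-transferred onto IL-3-starved Ba/F3 cells expressing human TPO receptor, TPO was added at its EC50 (26 pM final), and after 24 hrs at 37 C reporter luciferase was measured.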

[10] = target: Muscarinic acetylcholine receptor M1 (Rattus norvegicus) (UniProt P08482); assay: qHTS Assay for Antagonists of Acetylcholine Muscarinic M1 Receptor: Kinetic Measurement of Intracellular Calcium Response (AID 943);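 further: Fluo-4 calcium signal as peak divided by basal fluorescence over 4 min; nearly all actives have a fitted effect of over 75% in size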
Muscarinic acetylcholine receptor M1 (Rattus norvegicus), sequence (P08482 whole entry, looked up): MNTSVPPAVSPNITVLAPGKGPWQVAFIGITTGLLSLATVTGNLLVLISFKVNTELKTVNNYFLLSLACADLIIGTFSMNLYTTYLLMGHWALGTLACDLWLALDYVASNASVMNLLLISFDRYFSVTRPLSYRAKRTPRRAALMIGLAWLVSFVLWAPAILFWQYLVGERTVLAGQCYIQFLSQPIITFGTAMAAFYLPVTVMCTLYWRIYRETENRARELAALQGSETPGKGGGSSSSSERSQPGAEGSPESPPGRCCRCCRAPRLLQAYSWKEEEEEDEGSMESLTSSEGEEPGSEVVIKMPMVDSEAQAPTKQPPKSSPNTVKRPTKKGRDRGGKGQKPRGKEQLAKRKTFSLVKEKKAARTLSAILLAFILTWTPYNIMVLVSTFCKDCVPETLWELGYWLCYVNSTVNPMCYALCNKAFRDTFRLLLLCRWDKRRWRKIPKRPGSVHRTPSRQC
Summary of the method: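 Antagonism measured as reduction of carbachol-evoked (EC80, 100 nM final) calcium flux in rat M1-CHO cells after 10 min compound exposure. Fluo-4 signal read kinetically; ratio of maximal to basal fluorescence.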

[11] = target: Muscarinic acetylcholine receptor M1 (Rattus norvegicus) (UniProt P08482); assay: qHTS Assay for Antagonists of Acetylcholine Muscarinic M1 Receptor: Measurement of IP-One Response (AID 944); further: nearly all actives have a fitted effect of over 75% in size
Summary of the method: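 IP1 accumulation measured via TR-FRET between d2-IP1 and Eu-cryptate anti-IP1 antibody after carbachol (200 nM, EC80) stimulation for 30 min; rat M1-transfected CHO cells received compound 10 min before agonist.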

[12] = target: Pyruvate kinase (Leishmania mexicana) (UniProt Q27686); assay: qHTS Validation Assay for Inhibitors of Leishmania Mexicana Pyruvate Kinase (AID 945);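 further: 0% = DMSO only neutral control wells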
Summary of the method: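 The enzyme is a highly purified E451W mutant of LmPYK used at 0.2 nM. It converts 0.5 mM PEP and 0.1 mM ADP over 1 h at room temperature; product ATP is quantified by luciferase luminescence relative to DMSO controls.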

[13] = target: Pyruvate kinase PKM (Homo sapiens) (UniProt P14618); assay: qHTS Assay for Activators of Human Muscle Pyruvate Kinase (AID 954; active means well fitted curve in the direction sought with a large enough effect, not every such curve was filed as active;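 further: 0% = uninhibited enzyme and -100% = no enzyme or full thiadiazolimine inhibition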)
Pyruvate kinase PKM (Homo sapiens), sequence (P14618 whole entry, looked up): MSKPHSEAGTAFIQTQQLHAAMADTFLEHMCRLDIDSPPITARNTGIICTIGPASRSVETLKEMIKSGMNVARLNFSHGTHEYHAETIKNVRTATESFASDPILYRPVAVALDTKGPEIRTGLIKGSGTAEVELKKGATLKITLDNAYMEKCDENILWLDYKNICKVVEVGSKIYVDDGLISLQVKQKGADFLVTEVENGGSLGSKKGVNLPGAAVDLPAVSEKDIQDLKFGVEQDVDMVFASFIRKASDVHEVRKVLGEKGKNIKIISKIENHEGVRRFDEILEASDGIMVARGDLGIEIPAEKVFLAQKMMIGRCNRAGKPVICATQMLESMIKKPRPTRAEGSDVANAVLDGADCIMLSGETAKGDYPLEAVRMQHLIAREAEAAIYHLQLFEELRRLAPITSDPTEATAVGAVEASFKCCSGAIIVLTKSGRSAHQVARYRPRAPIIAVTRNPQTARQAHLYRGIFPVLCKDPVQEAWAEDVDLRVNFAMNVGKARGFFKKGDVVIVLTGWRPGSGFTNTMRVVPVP
Summary of the method: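 PKM2, human, >95% pure, 0.1 nM; PEP 0.5 mM (Km), ADP 0.1 mM; 50 mM imidazole pH 7.2, 50 mM KCl, 0.01% Tween 20, 0.05% BSA; 1 h RT; luciferase luminescence readout.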

[14] = target: Alpha-galactosidase A (Homo sapiens) (UniProt P06280); assay: Counterscreen for Glucocerebrosidase Inhibitors: qHTS Assay for Human alpha-Galactosidase at pH 4.5 (AID 992); further: 0% is about no effect
Alpha-galactosidase A (Homo sapiens), sequence (P06280 whole entry, looked up): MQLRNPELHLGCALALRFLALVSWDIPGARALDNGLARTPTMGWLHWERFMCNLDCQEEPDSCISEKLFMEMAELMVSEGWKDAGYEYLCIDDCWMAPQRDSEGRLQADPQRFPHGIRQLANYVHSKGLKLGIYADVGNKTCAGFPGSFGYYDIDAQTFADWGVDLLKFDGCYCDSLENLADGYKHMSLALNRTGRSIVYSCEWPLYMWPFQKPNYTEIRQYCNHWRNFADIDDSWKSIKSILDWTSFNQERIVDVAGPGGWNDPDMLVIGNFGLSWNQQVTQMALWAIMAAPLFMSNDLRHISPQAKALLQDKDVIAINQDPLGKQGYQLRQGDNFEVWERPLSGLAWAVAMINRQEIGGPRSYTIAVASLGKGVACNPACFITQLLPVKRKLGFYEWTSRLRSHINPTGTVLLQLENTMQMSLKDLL
Summary of the method: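 Fluorogenic 4-MU alpha-D-galactoside (80 uM) hydrolysis, 2 nM enzyme, pH 4.5 citrate buffer + 0.005% Tween-20; 20 min RT; NaOH/glycine pH 10 stop; Ex365/Em440. Compounds titrated 0.7 nM–77 uM; Hill-equation AC50.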

[15] = target: alpha-glucosidase (Oryza sativa, rice) (UniProt Q653V4); assay: Counterscreen for Glucocerebrosidase Inhibitors: qHTS Assay for Rice alpha-Glucosidase at pH 5.0 (AID 997);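 further: 0% = full activity with enzyme and -100% = basal without enzyme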
Summary of the method: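 Endpoint fluorogenic assay at pH 5.0: compounds (0.7 nM to 77 uM) titrated against 4 nM rice enzyme and 400 uM 4-MU-alpha-glucoside for 20 min at room temperature; NaOH/glycine stop, read ex 365/em 440 nm, Hill-fitted AC50.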

[16] = target: DNA repair nuclease/redox regulator APEX1 (Homo sapiens) (UniProt P27695); assay: qHTS Validation Assay for Inhibitors of the Human Apurinic/apyrimidinic Endonuclease 1 (APE1) (AID 1705)
DNA repair nuclease/redox regulator APEX1 (Homo sapiens), sequence (P27695 whole entry, looked up): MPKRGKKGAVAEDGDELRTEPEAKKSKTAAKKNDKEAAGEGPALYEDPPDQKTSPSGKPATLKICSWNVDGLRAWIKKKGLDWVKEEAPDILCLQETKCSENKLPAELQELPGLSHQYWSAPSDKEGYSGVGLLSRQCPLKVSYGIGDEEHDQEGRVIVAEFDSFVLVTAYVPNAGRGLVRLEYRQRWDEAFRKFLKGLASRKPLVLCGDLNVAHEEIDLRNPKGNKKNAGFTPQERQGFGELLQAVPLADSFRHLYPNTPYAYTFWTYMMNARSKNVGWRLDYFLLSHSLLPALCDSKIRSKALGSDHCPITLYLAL
Summary of the method: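 Endonuclease activity of human APE1 is followed as dequenching when the enzyme incises a tetrahydrofuran abasic site in a short duplex labelled 5'-TAMRA/3'-BHQ-2 (50 nM final), after 15 min enzyme–compound preincubation at room temperature.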

[17] = Counterscreen for APE1 Inhibitors: Fluorescent Dye Displacement Validation Assay (AID 1707);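 further: plate controls were ThO with dsDNA and no compound for no effect and ThO without dsDNA for full effect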
Summary of the method: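 Endpoint fluorescence read at 480 nm excitation / 540 nm emission; DNA-binding compounds lower signal by displacing 250 nM Thiazole Orange from 50 nM dsDNA containing a tetrahydrofuran abasic site, Tris-HCl pH7.5 buffer with NaCl and MgCl2.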

[18] = target: Endonuclease 4 (Escherichia coli (strain K12)) (UniProt P0A6C1); assay: Counterscreen for APE1 Inhibitors: qHTS Validation Assay for Inhibitors of Endonuclease IV (AID 1708); further: on the % scale 0 is the no-effect control and ±100 the full control effect
Summary of the method: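 Conditions: 2 nM enzyme, 50 nM TAMRA/BHQ-2 substrate, pH 7.5 Tris buffer with 2 mM MgCl2, RT. Compound preincubation 15 min; readout three fluorescence reads 60 s apart, third-minus-first.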

[19] = qHTS for differential inhibitors of proliferation of Plasmodium falciparum line D10 (AID 1877);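 further: parasites grown with compound for 72 h before DNA staining; plate controls were vehicle wells for no effect and reference inhibitor wells for full effect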
[20] = qHTS for differential inhibitors of proliferation of Plasmodium falciparum line Dd2 (AID 1882); conditions: Potency: Plasmodium falciparum Dd2 proliferation inhibition;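 further: plate controls were DMSO vehicle for no effect and 0.29 µM artemisinin for full effect; nearly all actives have a fitted effect of over 65% in size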
Summary of the method: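 SYBR Green DNA fluorescence (ex 485, em 535 nm) after overnight lysis quantifies parasite growth; compound exposure lasted 72 h at 37 C on infected red cells at 2.5% hematocrit, 0.3% parasitemia (final). Artemisinin 0.29 uM and vehicle wells define normalization.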

[21] = target: Ferritin light chain (Equus caballus) (UniProt P02791); assay: qHTS Validation Assay for Identification of Novel General Anesthetics (AID 2323); further: on the % scale 0 is the no-effect control and ±100 the full control effect
Ferritin light chain (Equus caballus), sequence (P02791 2-175 limits assumed): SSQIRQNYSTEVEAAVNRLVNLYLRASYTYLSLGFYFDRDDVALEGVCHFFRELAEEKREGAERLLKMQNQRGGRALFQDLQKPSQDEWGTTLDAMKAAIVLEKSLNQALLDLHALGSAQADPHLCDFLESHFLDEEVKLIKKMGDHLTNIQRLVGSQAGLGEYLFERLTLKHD
Summary of the method: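 Apoferritin from horse spleen (10 uM) was mixed with 1-aminoanthracene at 50% saturation in PBS, then compounds were added. After 10 min at room temperature, fluorescence was read (ex 380 nm, em 535 nm) and normalized to free-probe and complex controls.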

[22] = target: ATP-dependent DNA helicase Q1 (Homo sapiens) (UniProt P46063); assay: qHTS Validation Assay for Inhibitors of RecQ-Like Dna Helicase 1 (RECQ1) (AID 2353);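 further: plate controls were DMSO vehicle for no effect and enzyme-free control for full effect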
Summary of the method: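 RECQ1T1 50 nM; forked duplex (20 bp + 30-nt ss tails) 200 nM, ATP 2 mM final; pH 8.0, 2 mM MgCl2, 2.5 ug/ml poly(dI-dC); 15 min compound preincubation; discontinuous kinetic read over 2 h at RT.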

[23] = Validation screen for small molecules that induce DNA re-replication in MCF 10A normal breast cells (AID 463097); further: 0% is about no effect; nearly all actives have a fitted effect of over 60% in size
Summary of the method: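 DNA re-replication was detected as a rise in nuclei with elevated Hoechst fluorescence after a 48 hr compound exposure of MCF 10A cells at 37 C.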

[24] = Quantitative high throughput screen for delayed death inhibitors of the malarial parasite plastid, 48 hour incubation (AID 488752); further: on the % scale 0 is the no-effect control and ±100 the full control effect; nearly all actives have a fitted effect of over 65% in size
Summary of the method: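 One-generation (48 h) growth assay: a decrease in luciferase signal from an integrated reporter in P. falciparum-infected red cells (0.1% parasitemia, 2% hematocrit) after compound exposure at 37 C indicates parasite inhibition.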

[25] = target: Transient receptor potential cation channel subfamily V member 1 (Homo sapiens) (UniProt Q8NER1); assay: HTS Assay for Compounds that Act as Enhancers of the Vanilloid Receptor 1 (AID 488979); further: 0% is about no effect
Summary of the method: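 TRPV1 cells loaded with Fluo-8 calcium dye; compound added and Ca2+ signal (ex 480/em 520 nm) followed 3 min, then capsaicin at EC20 added and read 2 more min to detect enhancement.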

[26] = target: Thyrotropin receptor (Homo sapiens) (UniProt P16473); assay: qHTS Assay for Antagonists of the Thyroid Stimulating Hormone Receptor (AID 488980); further: 0% is about no effect
Thyrotropin receptor (Homo sapiens), sequence (P16473 whole entry, looked up): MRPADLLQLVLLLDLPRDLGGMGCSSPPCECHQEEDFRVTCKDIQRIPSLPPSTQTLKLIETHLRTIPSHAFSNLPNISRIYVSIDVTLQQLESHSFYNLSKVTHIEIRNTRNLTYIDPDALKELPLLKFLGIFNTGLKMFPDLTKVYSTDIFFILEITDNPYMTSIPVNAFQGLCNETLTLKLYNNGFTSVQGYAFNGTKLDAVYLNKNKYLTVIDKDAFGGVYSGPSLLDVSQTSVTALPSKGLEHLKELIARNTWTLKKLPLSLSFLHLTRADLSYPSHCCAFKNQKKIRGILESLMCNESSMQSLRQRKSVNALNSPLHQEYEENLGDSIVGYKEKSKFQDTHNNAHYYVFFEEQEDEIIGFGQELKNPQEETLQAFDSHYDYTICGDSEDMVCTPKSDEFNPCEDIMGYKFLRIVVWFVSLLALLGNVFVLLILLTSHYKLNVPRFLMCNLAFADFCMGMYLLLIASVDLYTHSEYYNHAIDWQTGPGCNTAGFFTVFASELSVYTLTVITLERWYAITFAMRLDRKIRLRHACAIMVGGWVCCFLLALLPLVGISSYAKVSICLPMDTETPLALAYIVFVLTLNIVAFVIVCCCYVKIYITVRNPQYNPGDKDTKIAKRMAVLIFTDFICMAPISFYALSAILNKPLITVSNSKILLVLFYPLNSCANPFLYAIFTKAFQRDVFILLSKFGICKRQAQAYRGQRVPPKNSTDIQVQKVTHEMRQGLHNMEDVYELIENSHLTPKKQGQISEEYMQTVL
Summary of the method: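 Cells expressing human TSHR (HEK293) are dispensed in HBSS/HEPES containing 70 uM RO 20-1724, compound is added, then TSH at EC80 (4 nM final). Antibody in lysis buffer follows, 30 minutes at room temperature before HTRF detection.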

[27] = target: Thyrotropin-releasing hormone receptor (Homo sapiens) (UniProt P34981); assay: qHTS for Small Molecule Agonists and Allosteric Enhancers of Human TRH Receptor: Validation Screen for Agonists (AID 493127;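 active means calcium activation more than 3 SD above the typical response in the agonist read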;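 further: intracellular calcium rise by fluo-8 fluorescence before TRH EC20 addition; 0% is about no effect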); conditions: TRH receptor agonist cell assay; at 2 µM; hits give high values
Thyrotropin-releasing hormone receptor (Homo sapiens), sequence (P34981 whole entry, looked up): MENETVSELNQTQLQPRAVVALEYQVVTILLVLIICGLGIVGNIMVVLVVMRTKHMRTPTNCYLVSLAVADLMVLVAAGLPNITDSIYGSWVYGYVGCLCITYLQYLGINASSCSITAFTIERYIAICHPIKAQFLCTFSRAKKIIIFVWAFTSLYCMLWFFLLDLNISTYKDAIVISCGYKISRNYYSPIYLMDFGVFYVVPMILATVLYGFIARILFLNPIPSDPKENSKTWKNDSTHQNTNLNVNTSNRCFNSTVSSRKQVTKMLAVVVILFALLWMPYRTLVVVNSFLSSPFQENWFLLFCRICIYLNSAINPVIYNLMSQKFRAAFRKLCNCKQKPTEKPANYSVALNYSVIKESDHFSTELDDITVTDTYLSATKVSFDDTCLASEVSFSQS
Summary of the method: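 Compound-evoked intracellular calcium release in fluo-8-loaded TRHR cells, read kinetically on FDSS (Ex 480/Em 530, 1 s/cycle) after 23 nL pintool transfer. Agonist phase preceded 10 nM TRH EC20 addition.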

[28] = target: Galactokinase (Homo sapiens) (UniProt P51570); assay: qHTS Validation Assay for Inhibitors of Human Galactokinase (GALK) (AID 493189); further: 0% is about no effect
Galactokinase (Homo sapiens), sequence (P51570 whole entry, looked up): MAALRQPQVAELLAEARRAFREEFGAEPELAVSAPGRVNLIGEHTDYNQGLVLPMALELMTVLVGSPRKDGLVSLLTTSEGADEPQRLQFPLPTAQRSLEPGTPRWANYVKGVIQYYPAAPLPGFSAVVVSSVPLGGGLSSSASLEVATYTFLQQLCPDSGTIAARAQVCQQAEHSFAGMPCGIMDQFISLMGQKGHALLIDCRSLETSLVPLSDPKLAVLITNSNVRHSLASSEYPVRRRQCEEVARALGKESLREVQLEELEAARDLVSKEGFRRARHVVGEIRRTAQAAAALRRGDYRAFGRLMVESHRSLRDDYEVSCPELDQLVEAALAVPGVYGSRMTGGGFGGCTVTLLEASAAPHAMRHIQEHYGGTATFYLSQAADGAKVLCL
Summary of the method: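 Compounds were pin-transferred into ATP buffer, then GALK-galactose mix was added (final 5 nM enzyme, 100 uM galactose, 35 uM ATP). After 1 h at room temperature, remaining ATP was measured luminescently.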

[29] = Validation screen for small molecules that induce DNA re-replication in SW480 colon adenocarcinoma cells (AID 504364); further: 0% is about no effect
Summary of the method: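 Image-based DNA content read-out: Hoechst stain 40 min, total nuclear fluorescence intensity (ex 405 nm, em 500-530 nm) after 48 h compound exposure of 250 SW480 cells/well at 37 C, 5% CO2, versus DMSO vehicle.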

[30] = target: Voltage-gated inwardly rectifying potassium channel KCNH2 (Homo sapiens) (UniProt Q12809); assay: qHTS Assay for Small Molecule Inhibitors of the Human hERG Channel Activity (AID 588834);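 further: U2OS cells transduced with hERG by BacMam; top concentration of the series differs between compounds; on the % scale 0 is the no-effect control and ±100 the full control effect; lower thallium flux fluorescence means stronger hERG block; nearly all actives have a fitted effect of over 50% in size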
Summary of the method: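 Cells were infected with hERG-BacMam virus for 4 hrs at room temperature, grown overnight, then seeded at 2000/well. After dye loading and roughly 10 min compound treatment, thallium influx was triggered and fluorescence recorded.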

COc1ccc2c(c1)c(CC(=O)O)c(C)n2Cc1ccc(F)cc1
inactive: activity change, negative = inhibition [1] 1.56% [at 38 µM] | activity change, negative = inhibition [2] 6.06% [at 38 µM] | activity, negative = inhibition [3] 11.9% [at 38 µM] | Potency [4] > 46 µM | Potency [5] > 46 µM | outcome [6] | Potency [7] | outcome [8] | outcome [9] | Potency [10] | Potency [11] | Potency [12] | outcome [13] | outcome [14] | outcome [15] | Potency [16] | Potency [17] | outcome [18] | Potency [19] | Potency [20] | outcome [21] | Potency [22] | outcome [23] | Potency [24] | outcome [25] | outcome [26] | activation [27] 1.38% | outcome [28] | outcome [29] | Potency [30]
